Assay [1] can be described thus: qHTS Screen of the MIPE 4.0 Collection Against Ewings Sarcoma (TC71) (AID 1259253). Note: nearly all actives have a fitted effect of over 40% in size. Note: potency is the fitted concentration of half-maximal effect. Summed up: (§1)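 Dose series incubated 48 h with cells in RPMI plus 5% FBS, glutamine and penicillin/streptomycin; cell viability then quantified via CellTiter-Glo.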
(In general: qHTS replaces the single test concentration by a dilution series.)

Assay [2] is described as follows: qHTS Screen of the MIPE 4.0 Collection Against Ewings Sarcoma (EW8) (AID 1259255).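 For viability: 100% = DMSO-treated cells and 0% = medium-only wells without cells.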 Note: nearly all actives have a fitted effect of over 35% in size. Note: potency is the fitted concentration of half-maximal effect. In outline:
as §1

Assay [3] in a line: qHTS Screen of the MIPE 4.0 Collection Against Ewings Sarcoma (TC32) (AID 1259256). Note: nearly all actives have a fitted effect of over 45% in size. Note: potency is the fitted concentration of half-maximal effect. Summed up: as §1
Assay [4] in a line: Identifying Small Molecule Inhibitors of Pancreatic Cancer Stem Cells (Panc1, Spheroid) (AID 1259359).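 Note: potency is the fitted concentration of half-maximal effect; compound exposure lasted 48 h before reading.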 Summed up: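 After a 4 h attachment period, compounds were pinned into wells and cultures held 48 h under standard incubator conditions. Viability was then measured as CellTiter-Glo luminescence following 10 min at room temperature.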
The nature of assay [5]: Identifying Small Molecule Inhibitors of Pancreatic Cancer Stem Cells (A278, Adherent) (AID 1259361). Note: nearly all actives have a fitted effect of over 35% in size. In outline: (§2)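 Endpoint: ATP-based luminescence, 48 h drug exposure. Bortezomib at 9.2 uM final as full-kill control; DMSO vehicle as negative control; activity normalized between vehicle and cell-free wells.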
Assay [6] is described as follows: P-glycoprotein substrates identified in KB-8-5-11 adenocarcinoma cell line, qHTS therapeutic library screen (AID 1346987). For activity change, negative = cytotoxicity: series mostly up to about 44 µM; % is set by controls: 0 for no effect and ±100 for the full control effect. Note: nearly all actives have a fitted effect of over 65% in size. Note: potency is the fitted concentration of half-maximal effect. Summed up:
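Compounds are pinned in dose-response onto KB-8-5-11 cells (500 cells/well, colchicine-free medium) and left 72 h at 37 degree C. CellTiter-Glo luminescence then yields AC50 values.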

Assay [7] can be described thus: NS1 protein of Zika virus - qHTS assay to identify small molecule inhibitors in human HEK 293 cells (AID 1347053). Note: nearly all actives have a fitted effect of over 55% in size. Note: potency is the fitted concentration of half-maximal effect. Summed up:
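TR-FRET signal from two anti-ZIKV NS1 antibodies quantified NS1 in HEK 293 cells 24 h after MR766 infection at MOI = 0.5; compounds were added 1 h before virus. Uninfected cells and infected cells defined the NS1 normalization range.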

Assay [8] is described as follows: P-glycoprotein substrates identified in KB-3-1 adenocarcinoma cell line, qHTS therapeutic library screen (AID 1346986). Note: nearly all actives have a fitted effect of over 60% in size. Summed up:
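In 1536-well format, 500 cells/well received pinned compound titrations and were incubated 72 h, 5% CO2. Viability was read by CellTiter-Glo; cytotoxic if AC50 < 10 uM and efficacy >50%.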

A short description of assay [9]: Identifying Small Molecule Inhibitors of Pancreatic Cancer Stem Cells (SN12C, Spheroid) (AID 1259360). Note: potency is the fitted concentration of half-maximal effect. To be noted: Potency: SN12C spheroid viability. In outline:
(§3)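 Luminescent ATP readout (CellTiter-Glo) quantifies surviving cells after a 48 h drug incubation. Normalization uses DMSO wells as no inhibition and media-only wells as full inhibition; bortezomib served as positive control.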

Assay [10] in a line: qHTS assay to identify small molecule inhibitors of chordoma cells - UCH-2 (AID 1259356). Note: series mostly up to about 46 µM; % is set by controls: 0 for no effect and ±100 for the full control effect.
A short description of assay [11]: Identifying Small Molecule Inhibitors of Pancreatic Cancer Stem Cells (A2780, Spheroid) (AID 1259357).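 Note: compound exposure lasted 48 h before the ATP luminescence read.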 Note: potency is the fitted concentration of half-maximal effect. Particulars: Potency: A2780 spheroid viability. In outline: as §3
The nature of assay [12]: Identifying Small Molecule Inhibitors of Pancreatic Cancer Stem Cells (SN12C, Adherent) (AID 1259358).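 Note: potency is the fitted concentration of half-maximal effect; cell survival measured after 48 h of compound exposure.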 In outline:
as §2

The nature of assay [13]: Identifying Small Molecule Inhibitors of Pancreatic Cancer Stem Cells (Panc1, Adherent) (AID 1259362). Note: potency is the fitted concentration of half-maximal effect. To be noted: Potency: viability. In outline: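 Cytotoxicity read by CellTiter-Glo luminescence after 48 h compound exposure at 37C; percent activity scaled between DMSO-treated cells and cell-free wells. Spheroid formats used cells pre-formed 14 days in stem cell media on hydrogel.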

“And” between values parts separate entries of the source, which are not always exact repeats. Identical values can stand only once. Records with an inconclusive call do not appear. A number with no mark means an inactive call. The source made the active and inactive calls. Calls come from the whole dose curve; as a rule, active = well fitted curve in the direction sought with a large enough effect; inconclusive = small, poorly fitted or top-dose-only effect, or another doubt; inactive = no such curve, though single readings can be large; an effect the other way counts as inactive or inconclusive.

On to `O=c1[nH]nc(Sc2ncc([N+](=O)[O-])s2)n1-c1ccc2c(c1)OCCO2`, for which the Potency is 6.62 µM (active) in [1]; 2.96 µM (active) in assay [2]; 2.96 µM (active) in assay [3]; 5.26 µM (active) in assay [4]; 18.7 µM (active) in assay [6]; 9.35 µM (active) in assay [7]. For the same compound, in [5], the IC50 (viability decrease) is 26.4 µM (active).
`Cn1c(CNc2ccc(C(=N)N)cc2)nc2cc(C(=O)N(CCC(=O)O)c3ccccn3)ccc21`: the Potency entry in assay [1], in [2], in assay [3], in assay [8], in assay [6] and in assay [7] was “inactive” throughout.
Consider `Cn1c(=O)n(-c2ccc(C(C)(C)C#N)cc2)c2c3cc(-c4cnc5ccccc5c4)ccc3ncc21`, for which the Potency is 0.059 µM (active) in [1]; 0.0296 µM (active) in assay [2]; 0.0332 µM (active) in assay [3]; 0.148 µM (active) in [9]; 366 nM (active) and 18.7 nM (active) in [6].
Take `CC[C@H]1CN2CCc3cc(OC)c(OC)cc3[C@H]2C[C@@H]1C[C@@H]1NCCc2cc(OC)c(OC)cc21`: the Potency was 0.059 µM (active) in [1]; 0.0662 µM (active) in assay [2]; 0.0743 µM (active) in [3]; 1.18 µM (active) in [6]; 0.118 µM (active) in assay [7]. Besides, the result in assay [10] was inactive.
Turning to `C1=CCOCc2cc(ccc2OCCN2CCCC2)Nc2nccc(n2)-c2cccc(c2)OCC1`, the Potency is 4.69 µM (active) in assay [1]; 6.62 µM (active) in assay [2]; 7.43 µM (active) in assay [3]; 3.32 µM (active) in [11]; 5.26 µM (active) in assay [12]; 3.32 µM (active) in assay [6]. For the same compound, in assay [7], the Potency was 4.18 µM (active). Further, the Potency result in assay [9] was “inactive”. Besides, the IC50 (viability decrease) in assay [5] was 2.09 µM (active).
Turning to `COc1cc2c(Oc3ccc(NC(=O)C4(C(=O)Nc5ccc(F)cc5)CC4)cc3F)ccnc2cc1OCCCN1CCOCC1`, the Potency in [1] was 3.32 µM (active); in [2], 1.32 µM (active); in assay [3], 1.66 µM (active); in assay [9] it was 23.5 µM (active); in assay [6], 935 nM (active) and 5.17 µM (active). For the same compound, the IC50 (viability decrease) in [5] is 4.69 µM (active).
Regarding `COc1cc(=C2C=c3ccccc3=N2)[nH]c1=Cc1[nH]c(C)cc1C`, the Potency in [1] was 0.469 µM (active); in assay [2], 2.35 µM (active); in [3], 1.18 µM (active); in assay [11], 20.9 µM (active); in assay [4] it was 1.48 µM (active). In addition, the IC50 (viability decrease) in [5] was 14.8 µM (active).
Consider `C[C@@H](Oc1cc(-c2cnn(C3CCNCC3)c2)cnc1N)c1c(Cl)ccc(F)c1Cl`, for which the Potency in assay [1] was 14.8 µM (active); in assay [2], 10.5 µM (active); in [3] it was 4.18 µM (active); in assay [12], 18.7 µM (active); in assay [9] it was 20.9 µM (active); in [6] it was 13.2 µM (active) and 16.4 µM (active) and 11.6 µM (active). The IC50 (viability decrease) in assay [5] is 4.18 µM (active).
On to `CCN(CC)CCNC(=O)c1ccc2nc(-c3ccccc3)c(-c3ccc(CN4CCC(n5c(=O)[nH]c6ccccc65)CC4)cc3)nc2c1`, for which the Potency in assay [1] is 23.5 µM (active); in assay [2], 16.6 µM (active); in assay [3], 18.7 µM (active); in [7], 3.32 µM (active).
Consider `CCOc1cc2ncc(C#N)c(Nc3ccc(F)c(Cl)c3)c2cc1NC(=O)C=CCN(C)C`, for which the Potency in assay [1] is 0.132 µM (active); in assay [2], 0.132 µM (active); in [3], 0.132 µM (active); in [4], 16.6 µM (active); in [9], 1.48 µM (active). In assay [5], the IC50 (viability decrease) is 20.9 µM (active). For the same compound, the Potency entry in assay [7] is “inactive”.
On to `Cc1cc(Nc2cc(N3CCN(C)CC3)nc(C=Cc3ccccc3)n2)n[nH]1`, for which the Potency was 2.41 µM (active) in assay [1]; 1.71 µM (active) in [2]; 2.41 µM (active) in assay [3]; 6.05 µM (active) in [6]; 21.5 µM (active) in [7]. Besides, the Potency result in assay [9] is “inactive”. For the same compound, in assay [5], the IC50 (viability decrease) was 2.35 µM (active).
Regarding `CC(=O)c1c(C)c2cnc(Nc3ccc(N4CCNCC4)cn3)nc2n(C2CCCC2)c1=O`, the Potency in assay [1] was 5.26 µM (active); in assay [2], 20.9 µM (active); in assay [3] it was 14.8 µM (active). Besides, the Potency result in assay [11] is “inactive”. Also, the activity change, negative = cytotoxicity in assay [6] is 6.87% [at 5.11 µM].
In the case of `O=C(O)CCCc1c[nH]c2ccccc12`, the Potency entry in assay [1], in assay [2], in assay [3], in assay [8], in assay [6] and in [7] was “inactive” throughout.
On to `C[C@]12CC[C@H](O)CC1=CCC1C2CC[C@]2(C)C(n3cnc4ccccc43)=CCC12` (some centres not stated), for which the Potency entry in [1], in [2], in assay [3], in assay [6] and in assay [7] was “inactive” each time.
In the case of `CC(=O)OCCN1C(=O)c2c(C)nc3ccc(S(=O)(=O)N4CCOCC4)cc3c2C1=O`, the Potency entry in assay [1], in assay [2], in assay [3], in [11], in assay [9] and in assay [8] was “inactive” each time. The Potency entry in assay [6] and in assay [7] was “inactive” in each case. In addition, the IC50 (viability decrease) result in assay [5] was “inactive”. In [13], the Potency is 10.5 µM (active).
Take `c1ccc2c(CCNc3ccc(Nc4ccncc4)cc3)c[nH]c2c1`: the Potency in assay [1] was 14.8 µM (active); in assay [2], 5.26 µM (active); in assay [3], 5.26 µM (active); in assay [9], 23.5 µM (active); in assay [7], 8.33 µM (active). The Potency entry in assay [11] is “inactive”. In assay [5], the IC50 (viability decrease) was 16.6 µM (active).
Take `COc1cc2c(NC3CCN(C(C)C)CC3)nc(C3CCCCC3)nc2cc1OCCCN1CCCC1`: the Potency in assay [1] is 7.43 µM (active); in [2], 5.9 µM (active); in assay [3], 5.26 µM (active). Moreover, the Potency result in assay [7] is “inactive”.
In the case of `CC(C)[C@H](C(=O)Nc1ccc(C(=O)NO)cc1)c1ccccc1`, the Potency in [1] was 0.662 µM (active); in [2] it was 0.526 µM (active); in [3] it was 0.526 µM (active); in assay [6] it was 1.48 µM (active). The IC50 (viability decrease) in assay [5] was 0.833 µM (active).
